In PubChem BioAssay (NCATS):
Records with an inconclusive call do not appear. Entries that show only a call come without a potency. Activity calls are given as the source filed them. Calls come from the whole dose curve; as a rule, active = well fitted inhibition curve with a large enough effect; inconclusive = small, poorly fitted or top-dose-only effect; inactive = no such curve, though single readings can be large or run the other way.

Experiments:
[1] = test system: Zika virus NS2B-NS3 protease (unlinked complex); test: Primary screen GU Rhodamine qHTS for Zika virus inhibitors: Unlinked NS2B-NS3 protease assay (AID 1347159); note: nearly all actives have a fitted effect of over 60% in size
Method in brief: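 Compounds, tested up to 114 microM, were incubated for 15 minutes with 25 nM unlinked NS2B-NS3 protease at pH 8.0. Cleavage of 1.5 microM Rhodamine110 substrate was then followed by fluorescence for 15 minutes.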

[2] = test system: Zika virus NS2B-NS3 protease (linked construct); test: Primary screen NINDS Rhodamine qHTS for Zika virus inhibitors (AID 1347160); note: nearly all actives have a fitted effect of over 55% in size
Method in brief: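 Percent inhibition, normalized to uninhibited and enzyme-free controls, is fitted to a 4-parameter Hill equation. Fluorescence change comes from a 15-min cleavage of 1.5 microM bis-peptide Rhodamine110 substrate by 25 nM linked NS2B-NS3 at room temperature.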

Compound | Potency [1] | Potency [2]
Cc1cc(C(=O)Nc2cccc(C(=O)Nc3cccc(C(F)(F)F)c3)c2)on1 | inactive | inactive
COc1ccc([C@@H]2OC[C@H]3[C@@H]2CO[C@@H]3c2ccc(OC3OC(CO)C(O)C(O)C3O)c(OC)c2)cc1OC (stereo not given in full) | inactive | inactive
CC(C)=CCC/C(C)=C/CO[C@@H]1O[C@H](CO)[C@@H](O)[C@H](O)[C@H]1O | inactive | inactive
C=C(CO)C12OC1C1(C)C(=CC2=O)C(O)C(O)CC1C (stereo not given) | inactive | inactive
CNS(=O)(=O)CC1CCC(N(C)c2ncnc3[nH]ccc23)CC1 (stereo not given) | inactive | inactive
CC1OC(OCC2OC(OC3CCC4(C)C(CCC5(C)C4CC=C4C6CC(C)(C)CCC6(C(=O)OC6OC(CO)C(O)C(O)C6O)CCC45C)C3(C)CO)C(O)C(O)C2O)C(O)C(O)C1O (stereo not given) | inactive | inactive
CC(C)=CCC[C@](C)(O[C@@H]1O[C@H](CO[C@@H]2O[C@H](CO)[C@@H](O)[C@H](O)[C@H]2O)[C@@H](O)[C@H](O)[C@H]1O)C1CC[C@]2(C)[C@@H]1[C@H](O)CC1[C@@]3(C)CC[C@H](O[C@@H]4O[C@H](CO)[C@@H](O)[C@H](O)[C@H]4O[C@@H]4O[C@H](CO)[C@@H](O)[C@H](O)[C@H]4O)C(C)(C)[C@@H]3CC[C@]12C (stereo not given in full) | inactive | inactive
CC(C)(C)NS(=O)(=O)c1cncc(-c2cc(F)c3nc(N)nn3c2)c1 | inactive | inactive
FC(F)(F)c1cc(-c2ncn(/C=C\c3nnco3)n2)cc(C(F)(F)F)c1 | inactive | inactive
C=CC(C)(O)CC[C@H]1C(=C)CCC2[C@](C)(C(=O)O)CCC[C@@]21C (stereo not given in full) | inactive | inactive
